Among the data in PubChem BioAssay (NCATS) are activation and Potency values, retold here.

Inconclusive results are not listed. Unmarked numbers belong to inactive results. Activity calls are given as the source filed them. Calls come from the whole dose curve; as a rule, active = well fitted curve in the direction sought with a large enough effect; inconclusive = small, poorly fitted or top-dose-only effect, or another doubt; inactive = no such curve, though single readings can be large; an effect the other way counts as inactive or inconclusive.

The target of assay [1] is Cellular tumor antigen p53 (Homo sapiens) (UniProt P04637). As to the kind of experiment: Primary qHTS for small molecule compounds that upregulate eGFP-tagged delta133p53alpha (in N-terminal) cells. (AID 2060322).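 For activation: cells pre-induced with doxycycline then dosed without doxycycline; series mostly up to about 56 µM; 0% = DMSO vehicle and 100% = reference activator.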 Note: nearly all actives have a fitted effect of over 75% in size. Note: potency is the fitted concentration of half-maximal effect. Conditions: NCI-H358 eGFP-delta133p53alpha fluorescence, 24 h; activation: stronger effect = higher value. Put shortly: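 NCI-H358 cells pre-induced 24 h with 10 ng/ml doxycycline for eGFP-delta133p53alpha, plated dox-free and exposed 24 h at 37C to titrated compounds. Fixed, Hoechst-stained; gated GFP peak intensity by laser scanning cytometry, normalized to DMSO (0%) and 57.5 uM 5-azacytidine (100%).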

For assay [2], the target named is Aldehyde dehydrogenase, mitochondrial (Homo sapiens) (UniProt P05091). As to the kind of experiment: qHTS for Inhibitors of the Aldehyde Dehydrogenase Family (ALDH2) Primary screen (AID 2061308).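 Note: plate controls were vehicle for no effect and reference inhibitor for full effect; nearly all actives have a fitted effect of over 55% in size.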 Background: qHTS replaces the single test concentration by a dilution series.
For assay [3], the target named is Retinaldehyde dehydrogenase 3 (Homo sapiens) (UniProt P47895). Put plainly: qHTS for Inhibitors of the Aldehyde Dehydrogenase Family (ALDH1A3) Primary screen (AID 2061315).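 Note: plate controls were DMSO vehicle for no effect and reference inhibitor for full effect.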

Cellular tumor antigen p53 (Homo sapiens), sequence (P04637 whole entry, looked up): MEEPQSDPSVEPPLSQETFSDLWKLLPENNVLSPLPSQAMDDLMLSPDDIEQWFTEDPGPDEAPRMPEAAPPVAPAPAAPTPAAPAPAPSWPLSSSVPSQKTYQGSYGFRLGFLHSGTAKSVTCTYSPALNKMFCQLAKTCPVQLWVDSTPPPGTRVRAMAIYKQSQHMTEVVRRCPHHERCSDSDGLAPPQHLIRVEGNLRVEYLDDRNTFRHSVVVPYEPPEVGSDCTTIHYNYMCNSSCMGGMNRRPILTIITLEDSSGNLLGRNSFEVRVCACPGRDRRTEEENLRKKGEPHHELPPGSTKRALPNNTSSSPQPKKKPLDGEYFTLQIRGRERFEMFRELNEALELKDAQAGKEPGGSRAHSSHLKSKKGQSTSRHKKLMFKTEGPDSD

With `CC(=O)OC[C@]1(O)[C@H]2[C@H](OC(=O)CC(C)C)OC=C(CO[C@@H]3O[C@H](CO)[C@@H](O)[C@H](O)[C@H]3O)[C@H]2C[C@@H]1O`, the activation in assay [1] is -1.79%. For the same compound, the Potency entry in assay [2] and in assay [3] was “inactive” each time.

For `O=C(O)CC1CC(c2ccccc2)=NO1` (centres undefined), in assay [1], the activation is 16.3%. Moreover, the Potency result in assay [2] and in assay [3] was “inactive” throughout.

For `CC1CCC2C(C)(C)C(O)C(O)CC2(C)C12Cc1c(O)cc(CO)c(C=O)c1O2` (centres undefined), the activation in assay [1] was 0.763%. Further, the Potency result in assay [2] and in assay [3] was “inactive” throughout.

In the case of `CC1(C)CCCC2(C)C1C(O)C=C(CO)C2(O)CO` (centres undefined), the activation in assay [1] was -13.7%. The Potency result in assay [2] and in assay [3] was “inactive” throughout.

With `CC(C)CC(c1c(O)c(C=O)c(O)c(C=O)c1O)C1CCC(C)(O)C2CC(C(C)(C)O)CCC12C` (centres undefined), in assay [1], the activation is 22.3%. The Potency result in assay [2] and in assay [3] was “inactive” in each case.

`CSCC1OC(n2cnc3c(N)ncnc32)C(O)C1O` (centres undefined): in assay [1], the activation is 6.11%. In addition, the Potency result in assay [2] and in assay [3] was “inactive” each time.

Consider `CC(=O)OCC(=O)O[C@@H]1[C@H]2[C@@H](OC(=O)c3ccccc3)[C@@H](C)C[C@]2(O)[C@H](OC(C)=O)C2(C)[C@H]3CC(C)(C)C(=O)[C@@H]3CC1(OC(C)=O)[C@@H]2OC(C)=O` (some centres undefined), for which the activation in assay [1] was -11.6%. For the same compound, the Potency result in assay [2] and in assay [3] was “inactive” each time.

On to `CC1(CCC(=O)O)C(=O)C=CC23CC4CC(OC4(C)C2O)C13` (centres undefined), for which the activation in assay [1] is 6.87%. The Potency entry in assay [2] and in assay [3] was “inactive” throughout.

Regarding `COC1=CC(=O)C[C@@H](C)[C@]12Oc1cc(OC)cc(OC)c1C2=O`, in assay [1], the activation was 4.58%. The Potency entry in assay [2] and in assay [3] was “inactive” each time.

Take `COc1cc(O)c2c(c1)C1=CC(O)C(O)CC1(C)OC2=O` (centres undefined): the activation in assay [1] is 2.29%. Besides, the Potency entry in assay [2] and in assay [3] was “inactive” each time.

Consider `C=C1CCC2[C@@](C)(C=O)CCC[C@]2(C)[C@H]1CC/C(C)=C/CO` (some centres undefined), for which the activation in assay [1] was 18.3%. Besides, the Potency entry in assay [2] and in assay [3] was “inactive” each time.

`CC(/C=C/C1=CC2=CC(=O)C(C)(O)C(O)C2=CO1)=C\C(C)CCO` (centres undefined): in assay [1], the activation was 7.63%. Further, the Potency entry in assay [2] and in assay [3] was “inactive” each time.

Turning to `COC(C(=O)N1Cc2[nH]nc(NC(=O)c3ccc(N4CCN(C)CC4)cc3)c2C1)c1ccccc1` (centres undefined), the Potency in assay [1] is 23.9 µM (active). Moreover, the Potency result in assay [2] and in assay [3] was “inactive” each time.

In the case of `O=C(OCc1ccccc1O[C@@H]1O[C@H](CO)[C@@H](O)[C@H](O)[C@H]1O)C1(O)C=CCCC1O` (some centres undefined), in assay [1], the activation was -2.29%. Also, the Potency entry in assay [2] and in assay [3] was “inactive” each time.

As for `COC(=O)CC(O)CC(O)/C=C/c1c(C)ccc2c1C(OC(C)=O)CC(C)C2` (centres undefined), in assay [1], the activation was -0.763%. Moreover, the Potency result in assay [2] and in assay [3] was “inactive” throughout.

As to `CC(C)(O)C(=O)N1CCN(c2ccc(C(F)(F)F)c(C3=C(c4c[nH]c5ccccc45)C(=O)NC3=O)c2)CC1`, the Potency in assay [1] was 26.9 µM (active). Besides, the Potency result in assay [2] and in assay [3] was “inactive” throughout.

With `CC(NC(=O)C(O)C(C)C)C(=O)NC1C(=O)N(C)CCc2ccccc21` (centres undefined), the activation in assay [1] was 2.39%. Also, the Potency result in assay [2] and in assay [3] was “inactive” each time.

Take `CC1=C(C)C(=O)OC(C(C)C2CCC3C4C5OC5C5(O)CC(OC6OC(CO)C(OC7OC(C)C(O)C(O)C7O)C(O)C6O)CC(O)C5(C)C4CCC23C)C1` (centres undefined): the activation in assay [1] is 3.57%. Further, the Potency result in assay [2] and in assay [3] was “inactive” in each case.

Turning to `C/C=C(\C)C(=O)OC[C@H]1O[C@@H](O[C@H]2[C@@H](O[C@H]3O[C@H](CO)[C@@H](O)[C@H](O)[C@H]3O[C@@H]3O[C@H](CO)[C@@H](O)[C@H](O)[C@H]3O)O[C@H](COC(=O)/C(C)=C/C)[C@@H](O)[C@@H]2O)[C@H](O)[C@@H](O)[C@@H]1O`, in assay [1], the activation is -8.4%. Moreover, the Potency result in assay [2] and in assay [3] was “inactive” each time.

In the case of `Nc1c(NC/C=C\COc2cc(CN3CCCCC3)ccn2)c(=O)c1=O`, the activation in assay [1] was -10.3%. Also, the Potency result in assay [2] and in assay [3] was “inactive” in each case.

For the compound `O=C1NC(Cc2ccc(O)cc2)C(=O)N2CCCC12` (centres undefined), in assay [1], the activation was -19.8%. The Potency result in assay [2] and in assay [3] was “inactive” throughout.

`COc1ccc(Oc2c(Cl)cnn(C3c4ccccc4-c4ccccc43)c2=O)cc1`: the activation in assay [1] was 13.4%. In addition, the Potency entry in assay [2] and in assay [3] was “inactive” each time.

As for `COC(=O)C[C@H]1C(C)(C)[C@H](OC(C)=O)C2CC3=C4CC(=O)O[C@@H](c5ccoc5)[C@]4(C)CCC3[C@@]1(C)C2=O` (some centres undefined), in assay [1], the activation was 2.68%. Further, the Potency entry in assay [2] and in assay [3] was “inactive” throughout.

For the compound `CC(C)(O)C1CCC(C)(C2CCC3(C)C4CCC5C(C)(C(=O)OC6OC(CO)C(O)C(O)C6O)C(O)CC(O)C56CC46CCC23C)O1` (centres undefined), the activation in assay [1] was -11.5%. Also, the Potency result in assay [2] and in assay [3] was “inactive” throughout.

As to `COC(=O)CC(O)CC(O)/C=C/c1c(C)ccc2c1C(O)CC(C)C2` (centres undefined), in assay [1], the activation is -14.5%. The Potency entry in assay [2] and in assay [3] was “inactive” throughout.

Turning to `CC(O)/C=C/C1OC(=O)CC1Nc1ccc(C(=O)O)cc1` (centres undefined), the activation in assay [1] was -6.11%. The Potency entry in assay [2] and in assay [3] was “inactive” in each case.

Consider `N#CCc1ccc(O)cc1O[C@@H]1O[C@H](CO)[C@@H](O)[C@H](O)[C@H]1O`, for which, in assay [1], the activation was -11.6%. For the same compound, the Potency result in assay [2] and in assay [3] was “inactive” in each case.

Regarding `COC1CC(=O)C23C(=O)NC(CC(C)C)C2C(C)C(C)=CC3/C=C(\C)CCC(O)C1O` (centres undefined), the activation in assay [1] is 23.7%. In addition, the Potency result in assay [2] and in assay [3] was “inactive” each time.
